Measurements: PubChem BioAssay (NCI)
Compounds without any hit were thinned out: in the full panel of roughly 79,000, 15% have a hit. A number with no mark means an inactive call. Calls of active or inactive are those of the source. No stated cut-off is given here; in the data, active means growth inhibition above about 70%; inactive means the rest.

Columns and labels:
[1] = NCI Yeast Anticancer Drug Screen. Data for the rad52 strain (AID 147);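 further: 0% = growth of vehicle-treated control cultures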; settings: S. cerevisiae rad52 mutant growth inhibition, active compounds read high
Method in brief: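 Yeast strain carrying a DNA damage repair alteration was exposed to test compounds. Growth inhibition was measured relative to vehicle-treated controls.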

[2] = NCI Yeast Anticancer Drug Screen. Data for the wt1 strain (AID 149);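 further: 0% = growth of vehicle-treated wt1 cultures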; settings: S. cerevisiae wt1 strain (SPY 50644) growth inhibition, active compounds read high
Method in brief: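 Compounds are added to wt1 yeast cultures. Growth is then measured. Inhibition is expressed relative to vehicle-treated controls.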

[3] = NCI Yeast Anticancer Drug Screen. Data for the rad50EPP+ strain (AID 151);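 further: 0% = growth of vehicle-treated control cultures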; settings: S. cerevisiae rad50 mutant strain, active compounds read high
Method in brief: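 Yeast strain carrying rad50 alteration (rad50EPP+) exposed to compounds; growth inhibition measured relative to vehicle-treated controls.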

[4] = NCI Yeast Anticancer Drug Screen. Data for the mgt1 strain (AID 153); settings: S. cerevisiae mgt1 mutant growth inhibition, active compounds read high
Method in brief: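 Yeast mgt1 strain (DNA repair/cell-cycle alteration panel) exposed to compounds; growth inhibition measured relative to vehicle-treated controls.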

[5] = NCI Yeast Anticancer Drug Screen. Data for the rad50 strain (AID 155);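 further: 0% = growth of vehicle-only cultures of the same strain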; settings: S. cerevisiae rad50 strain growth inhibition, active compounds read high
Method in brief: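 Inhibition values express reduced yeast growth in compound-treated cultures relative to vehicle-treated controls.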

[6] = NCI Yeast Anticancer Drug Screen. Data for the mec2-1 strain (AID 157); settings: S. cerevisiae mec2-1 strain, active compounds read high
Method in brief: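 mec2-1 yeast strain, carrying an alteration in DNA damage repair or cell cycle control, was exposed to compounds; growth inhibition was measured relative to vehicle-treated controls.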

[7] = NCI Yeast Anticancer Drug Screen. Data for the rad14 strain (AID 159);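 further: 0% = growth of vehicle-treated control cultures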; settings: S. cerevisiae rad14 strain growth inhibition, active compounds read high
Method in brief: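 A mutant yeast strain defective in DNA damage repair is treated with compound; inhibition of its growth is scored against untreated, vehicle-exposed cultures.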

[8] = NCI Yeast Anticancer Drug Screen. Data for the sgs1 mgt1 strain (AID 161);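 further: 0% = growth of cultures given vehicle only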; settings: S. cerevisiae sgs1 mgt1 strain, active compounds read high
Method in brief: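 This yeast growth screen uses a strain with defined DNA-repair lesions; compound-treated growth is compared with vehicle-treated growth.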

[9] = NCI Yeast Anticancer Drug Screen. Data for the CLN2oe strain (AID 163);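 further: 0% = growth of vehicle-only control cultures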; settings: S. cerevisiae CLN2oe strain, active compounds read high
Method in brief: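 Yeast cells carrying a defined cell-cycle control alteration were exposed to test compounds. Growth inhibition was scored against vehicle-treated control cultures.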

[10] = NCI Yeast Anticancer Drug Screen. Data for the cln2 rad14 strain (AID 165);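 further: 0% = growth equal to vehicle treated cultures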; settings: S. cerevisiae cln2 rad14 strain, active compounds read high
Method in brief: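 Yeast carrying cln2 and rad14 alterations (cell cycle control and DNA damage repair) were exposed to compounds. Growth inhibition was measured against vehicle-treated controls.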

[11] = NCI Yeast Anticancer Drug Screen. Data for the bub3 strain (AID 167); settings: S. cerevisiae bub3 mutant strain, active compounds read high
Method in brief: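 Steps: expose the mutant yeast strain to compound; grow alongside vehicle-treated cultures; measure growth; express inhibition against the vehicle cultures.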

[12] = NCI Yeast Anticancer Drug Screen. Data for the wt2 strain (AID 169);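 further: 0% = growth of vehicle-treated yeast cultures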; settings: S. cerevisiae wt2 strain growth inhibition, active compounds read high
Method in brief: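 Yeast cells were exposed to test compounds, and growth inhibition was measured relative to vehicle-treated controls.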

[13] = NCI Yeast Anticancer Drug Screen. Data for the mlh1 strain (AID 171);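 further: 0% = growth of vehicle-treated control cultures of the same strain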; settings: S. cerevisiae mlh1 strain growth inhibition, active compounds read high
Method in brief: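 Yeast carrying a defined genetic alteration in DNA damage repair or cell cycle control were exposed to test compounds. Growth inhibition was measured relative to vehicle-treated controls.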

[14] = NCI Yeast Anticancer Drug Screen. Data for the sgs1 strain (AID 173);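 further: 0% = growth of vehicle-only control cultures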; settings: S. cerevisiae sgs1 mutant, active compounds read high
Method in brief: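 Yeast mutant strains carrying defined defects in DNA damage repair or cell cycle control were exposed to test compounds. Growth inhibition was scored against vehicle-treated controls.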

[15] = NCI Yeast Anticancer Drug Screen. Data for the mlh1 rad18 strain (AID 175); settings: S. cerevisiae mlh1 rad18 strain growth inhibition, active compounds read high
Method in brief: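 Growth inhibition of the yeast strain was measured after compound exposure and expressed relative to vehicle-treated controls. The strain carries defined defects in DNA damage repair.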

[16] = NCI Yeast Anticancer Drug Screen. Data for the rad18 strain (AID 177); settings: S. cerevisiae rad18 mutant growth inhibition, active compounds read high
Method in brief: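 Yeast carrying a defined DNA damage repair alteration were exposed to compounds. Growth inhibition was expressed relative to vehicle-treated controls.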

[17] = at 5.0 µM (retest, dose inferred, filed as 0.5)
[18] = at 50.0 µM (retest, dose inferred, filed as 5.0)

`Cc1c(C(Cc2ccccc2N(C)C(=O)/C=C\C(=O)O)c2c[nH]c3ccccc23)c2ccccc2n1C` (stereo not drawn) gave a growth inhibition ([1]; at 1.2 µM) of -5%, a growth inhibition ([1]; at 3.7 µM) of 0% and a growth inhibition ([1]; at 11.0 µM) of 0%. For the same molecule, the growth inhibition ([1]; at 33.0 µM) was 7%, the growth inhibition ([1]; at 100.0 µM) was 36% and the growth inhibition ([2]; at 1.2 µM) was -3%. For the same molecule, the growth inhibition ([2]; at 3.7 µM) was -6%, the growth inhibition ([2]; at 11.0 µM) was -7% and the growth inhibition ([2]; at 33.0 µM) was 0%. The growth inhibition ([2]; at 100.0 µM) was 40%, the growth inhibition ([3]; at 1.2 µM) was -6% and the growth inhibition ([3]; at 3.7 µM) was -4%. It also gave a growth inhibition ([3]; at 11.0 µM) of -6%, a growth inhibition ([3]; at 33.0 µM) of -6% and a growth inhibition ([3]; at 100.0 µM) of 4%. It also gave a growth inhibition ([4]; at 1.2 µM) of -3%, a growth inhibition ([4]; at 3.7 µM) of -3% and a growth inhibition ([4]; at 11.0 µM) of -2%. For the same molecule, the growth inhibition ([4]; at 33.0 µM) was 5%, the growth inhibition ([4]; at 100.0 µM) was 65% and the growth inhibition ([5]; at 1.2 µM) was 1%. It also gave a growth inhibition ([5]; at 3.7 µM) of -2%, a growth inhibition [5, 17] of -12% and a growth inhibition ([5]; at 11.0 µM) of -9%. The growth inhibition ([5]; at 33.0 µM) was 8%, the growth inhibition [5, 18] was -12% and the growth inhibition ([5]; at 50.0 µM) was 87.8% (active). It also gave a growth inhibition ([5]; at 100.0 µM) of 37%, a growth inhibition ([6]; at 1.2 µM) of -2% and a growth inhibition ([6]; at 3.7 µM) of -4%. The growth inhibition [6, 17] was 8%, the growth inhibition ([6]; at 11.0 µM) was -5% and the growth inhibition ([6]; at 33.0 µM) was 2%. The growth inhibition [6, 18] was 8%, the growth inhibition ([6]; at 50.0 µM) was 86.8% (active) and the growth inhibition ([6]; at 100.0 µM) was 51%. The growth inhibition ([7]; at 1.2 µM) was -3%, the growth inhibition ([7]; at 3.7 µM) was -11% and the growth inhibition ([7]; at 11.0 µM) was -14%. It also gave a growth inhibition ([7]; at 33.0 µM) of -13%, a growth inhibition ([7]; at 100.0 µM) of 33% and a growth inhibition [8, 17] of -16%. The growth inhibition [8, 18] was -16%, the growth inhibition ([8]; at 50.0 µM) was 86.9% (active) and the growth inhibition ([9]; at 1.2 µM) was -11%. The growth inhibition ([9]; at 3.7 µM) was -2%, the growth inhibition ([9]; at 11.0 µM) was -9% and the growth inhibition ([9]; at 33.0 µM) was -4%. It also gave a growth inhibition ([9]; at 100.0 µM) of 42%, a growth inhibition [10, 17] of 38% and a growth inhibition [10, 18] of 38%. The growth inhibition ([10]; at 50.0 µM) was 88.1% (active), the growth inhibition ([11]; at 1.2 µM) was -9% and the growth inhibition ([11]; at 3.7 µM) was -6%. For the same molecule, the growth inhibition [11, 17] was -6%, the growth inhibition ([11]; at 11.0 µM) was 4% and the growth inhibition ([11]; at 33.0 µM) was 6%. For the same molecule, the growth inhibition [11, 18] was -6%, the growth inhibition ([11]; at 50.0 µM) was 85.5% (active) and the growth inhibition ([11]; at 100.0 µM) was 30%. The growth inhibition ([12]; at 1.2 µM) was -3%, the growth inhibition ([12]; at 3.7 µM) was -4% and the growth inhibition ([12]; at 11.0 µM) was -5%. For the same molecule, the growth inhibition ([12]; at 33.0 µM) was 3%, the growth inhibition ([12]; at 100.0 µM) was 49% and the growth inhibition ([13]; at 1.2 µM) was -7%. For the same molecule, the growth inhibition ([13]; at 3.7 µM) was -6%, the growth inhibition ([13]; at 11.0 µM) was -7% and the growth inhibition ([13]; at 33.0 µM) was 4%. The growth inhibition ([13]; at 100.0 µM) was 62%, the growth inhibition ([14]; at 1.2 µM) was -5% and the growth inhibition ([14]; at 3.7 µM) was -4%. For the same molecule, the growth inhibition ([14]; at 11.0 µM) was -3%, the growth inhibition ([14]; at 33.0 µM) was 7% and the growth inhibition ([14]; at 100.0 µM) was 46%. The growth inhibition [15, 17] was -9%, the growth inhibition [15, 18] was -9% and the growth inhibition ([15]; at 50.0 µM) was 78% (active). The growth inhibition ([16]; at 1.2 µM) was -14%, the growth inhibition ([16]; at 3.7 µM) was -14% and the growth inhibition ([16]; at 11.0 µM) was -8%. It also gave a growth inhibition ([16]; at 33.0 µM) of 0% and a growth inhibition ([16]; at 100.0 µM) of 42%.
